According to PubChem BioAssay (NCI):
“And” between values parts separate entries of the source, which are not always exact repeats. Identical values can stand only once. The panel holds about 79,000 compounds, 15% with a hit somewhere; the sample as a whole holds those more often. The source made the active and inactive calls. Rule as the data show it: active = growth inhibition above about 70%; inactive = the rest.

What was measured:
[1] = NCI Yeast Anticancer Drug Screen. Data for the rad50 strain (AID 155);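 also: 0% = growth of vehicle-only cultures of the same strain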; details: S. cerevisiae rad50 strain growth inhibition, hits give high values; at 50.0 µM unless noted
Procedure, shortened: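 Compounds were tested on a yeast strain with an engineered DNA damage repair alteration; the reported value is growth inhibition normalised to vehicle treatment.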

[2] = NCI Yeast Anticancer Drug Screen. Data for the mec2-1 strain (AID 157); details: S. cerevisiae mec2-1 strain, hits give high values; at 50.0 µM unless noted
Procedure, shortened: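 Compounds were applied to mec2-1 yeast cells. Their growth was then compared with that of vehicle-treated cultures to give growth inhibition.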

[3] = NCI Yeast Anticancer Drug Screen. Data for the sgs1 mgt1 strain (AID 161);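 also: 0% = growth of cultures given vehicle only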; details: S. cerevisiae sgs1 mgt1 strain, hits give high values; at 50.0 µM unless noted
Procedure, shortened: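 Percent growth inhibition was derived by comparing compound-exposed mutant yeast with vehicle-exposed cultures. The strain carries alterations in DNA damage repair.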

[4] = NCI Yeast Anticancer Drug Screen. Data for the cln2 rad14 strain (AID 165);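 also: 0% = growth equal to vehicle treated cultures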; details: S. cerevisiae cln2 rad14 strain, hits give high values; at 50.0 µM unless noted
Procedure, shortened: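 Strain: cln2 rad14 yeast, altered in cell cycle control and DNA damage repair. Read-out: growth inhibition vs vehicle.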

[5] = NCI Yeast Anticancer Drug Screen. Data for the bub3 strain (AID 167); details: S. cerevisiae bub3 mutant strain, hits give high values; at 50.0 µM unless noted
Procedure, shortened: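 Growth of a checkpoint-deficient yeast mutant is measured after compound exposure. Values represent inhibition relative to vehicle.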

[6] = NCI Yeast Anticancer Drug Screen. Data for the mlh1 rad18 strain (AID 175); details: S. cerevisiae mlh1 rad18 strain growth inhibition, hits give high values; at 50.0 µM unless noted
Procedure, shortened: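 A repair-deficient yeast strain is exposed to test compound, and growth is scored relative to vehicle-treated controls.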

Measured: growth inhibition

CC(COc1ccc(C(C)(C)C)cc1)OC=O (stereo unspecified)
inactive: [1] 14.2% | [2] 3.2% | [3] 19.4% | [4] -12.9% | [5] 16.1% | [6] -6.4%

COc1ccc2c(c1)CCC1=C2CCC2(C)C1=CCS2(=O)=O (stereo unspecified)
inactive: [1] 3.85% | [2] -5.6% | [3] -7.9% | [4] 22.6% | [5] 8.45% | [6] -1.9%

CC(=O)NCC(C)NC(C)=O (stereo unspecified)
inactive: [1] -16.6% and -6.55% | [2] -37.4% and -15.4% | [3] -34.2% and -27.1% | [4] -6.75% and 7.7% | [5] -14.8% and -2.45% | [6] -15.2% and 8.1%

O=C(CCC1OCCO1)Nc1cc([N+](=O)[O-])ccc1OCc1ccccc1
inactive: [1] -1.9% | [2] 4.5% | [3] 6.25% | [4] -8.2% | [5] -1.35% | [6] 7.6%

CCOC(=O)C12CCCC1(O)N(NC(N)=O)C(C)=C2C(=O)OC (stereo unspecified)
inactive: [1] 10.2% | [2] -5.1% | [3] 3.05% | [4] -69.1% | [5] -11.9% | [6] 6.2%

O/N=C1/C2CC3CC1(c1ccccc1)CC(/C3=N/O)/C2=N\O (stereo unspecified)
inactive: [1] 9.15% | [2] 17.3% | [3] -12.1% | [4] 0.35% | [5] -17.8% | [6] -4.75%

COC1=CC(=O)c2cc3ccc(OC)c(N)c3nc2C1=O
inactive: [1] 12.8% | [2] -7.2% | [3] 5.45% | [4] -4.2% | [5] 13.3% | [6] -10.9%

O=C1c2ccccc2C(=O)N1CCCCCCS(=O)(=O)Cl
inactive: [1] 13.7% | [2] 10.9% | [3] -2.75% | [4] -16.9% | [5] -7.35% | [6] 0.55%

CC(=O)NNS(=O)(=O)c1ccccc1
inactive: [1] 8.1% | [2] 28.6% | [3] 4.15% | [4] -1.15% | [5] -17.9% | [6] 16.8%

Cc1ccc2[nH]c(=O)[nH]c(=O)c2c1
inactive: [1] -5.85% | [2] -5% | [3] -4.5% | [4] -45.2% | [5] -3.5% | [6] -12.7%

O=C(O)/C=C/C(=O)NCCCCCCNC(=O)/C=C/C(=O)O
inactive: [1] 4.55% | [2] -26.4% | [3] 2% | [4] -8.7% | [5] -16.9% | [6] -15.1%

COc1ccccc1C(=O)N/N=C/c1cccc([N+](=O)[O-])c1
inactive: [1] -2.15% | [2] 3.1% | [3] 13.7% | [4] -11.7% | [5] 29.1% | [6] 4.75%

O=NN(CCCl)C(=O)Oc1ccccc1
inactive: [1] -1.95% | [2] -10.6% | [3] -0.05% | [4] 0.15% | [5] -1.9% | [6] -11.3%

CSC(=S)OC(C)CC(C)C (stereo unspecified)
inactive: [1] 37.6% | [2] -3.95% | [3] 30.7% | [4] -12.1% | [5] 6.95% | [6] 25.5%

CS(=O)(=O)OCCN(CCOS(C)(=O)=O)c1ccc(C=Nc2ccc(C(=O)O)c(O)c2)cc1
inactive: [5] 19.8%
active: [1] 84.3% | [2] 84.5% | [3] 79.5% | [4] 78.7% | [6] 94%

Cc1nn(C(C)C(=O)N(C)C)c(Br)c1Br (stereo unspecified)
inactive: [1] 2.05% | [2] 4.7% | [3] 0.75% | [4] -30.4% | [5] -25.7% | [6] 3.15%

CC(C)=CCNc1ncnc2c1ncn2CCC(=O)O
inactive: [1] -23.9% | [2] -4.6% | [3] -57% | [4] -4.45% | [5] -9.85% | [6] -28.9%

OCC1=CC(O)C2C=COC(OC3OC(CO)C(O)C(O)C3O)C12 (stereo unspecified)
inactive: [1] -15.9% | [2] -24.6% | [3] -19.1% | [4] -6.45% | [5] -32% | [6] -31.1%

COc1ccc(C(C)(OC)c2cc(C(C)(C)C)c(O)c(C(C)(C)C)c2)cc1 (stereo unspecified)
inactive: [1] -19.2% | [2] -12.6% | [3] -20.2% | [4] -0.55% | [5] -2.05% | [6] -21.6%

N#CC1CC2CC1C1OC21 (stereo unspecified)
inactive: [1] -15.4% | [2] -10.3% | [3] -14.1% | [4] 9.35% | [5] -2.25% | [6] -5.9%

CC(=O)N(CCC(C)C)CCC(C)C
inactive: [1] 17.9% | [2] 2.3% | [3] 5.5% | [4] 14.3% | [5] -8.05% | [6] -11.2%
